# Laboratory results from PubChem BioAssay (NCATS).
# Records with an inconclusive call do not appear. The source made the active and inactive calls. Calls come from the whole dose curve; as a rule, active = well fitted curve in the direction sought with a large enough effect; inconclusive = small, poorly fitted or top-dose-only effect, or another doubt; inactive = no such curve, though single readings can be large; an effect the other way counts as inactive or inconclusive.
# Assay: 10-beta competent E. coli microbial cell viability qHTS against the NCATS CANVASS Library (AID 1347376)
# Settings: E. coli 10-beta viability, BacTiter-Glo ATP luminescence, overnight; series mostly up to 46.1 µM
# Method in brief: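 Bacterial suspension diluted to 0.2 OD was dosed with compounds, 11-point series, then held overnight at 37C. BacTiter-Glo reagent was added, and after 20 min at room temperature ATP-dependent luminescence was measured.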
row,SMILES,outcome
1,COC(=O)[C@@H]1[C@H]2C[C@H]3c4[nH]c5ccccc5c4CCN3C[C@@H]2CC[C@@H]1O,inactive
2,O=C(O)C(O)Cc1ccc(O)c(O)c1 (configuration not stated),inactive
3,O=c1cc(-c2ccccc2)oc2cc(O)c(O)c(O)c12,inactive

# Assay: qHTS for H2AX Agonists against the NCATS CANVASS Library (AID 1347378)
# Settings: CHO-K1 H2AX phosphorylation, HTRF TR-FRET, 3 h; series mostly up to 76.9 µM
# Method in brief: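 CHO-K1 cells were plated overnight at 37C, then exposed to compounds (concentration series, 0.76% DMSO final) for 3 hr at 37C. Lysates received Eu-cryptate anti-pH2AX (S139) and d2 anti-H2AX antibodies; after 24 hr at room temperature, TR-FRET 665/620 nm ratio was read.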
row,SMILES,outcome
1,COC(=O)[C@@H]1[C@H]2C[C@H]3c4[nH]c5ccccc5c4CCN3C[C@@H]2CC[C@@H]1O,inactive
2,O=C(O)C(O)Cc1ccc(O)c(O)c1 (configuration not stated),inactive
3,O=c1cc(-c2ccccc2)oc2cc(O)c(O)c(O)c12,inactive

# Assay: qHTS for Inflammasome Signaling Inhibitors: IL-1-beta AlphaLISA screen against the NCATS CANVASS Library (AID 1347379);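 note: human THP-1 cells primed with LPS then triggered with ATP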
# Settings: THP-1 LPS/ATP, IL-1B AlphaLISA secretion, 16 h; series mostly up to 57.5 µM
# Method in brief: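 Secreted IL-1B from human THP-1 cells quantified by AlphaLISA 16 hr after compound addition (final up to 57.5 uM). A 1 hr compound pretreatment preceded inflammasome activation with 250 ng/mL LPS plus 1.25 mM ATP (final).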
row,SMILES,outcome
1,COC(=O)[C@@H]1[C@H]2C[C@H]3c4[nH]c5ccccc5c4CCN3C[C@@H]2CC[C@@H]1O,inactive
2,O=C(O)C(O)Cc1ccc(O)c(O)c1 (configuration not stated),inactive
3,O=c1cc(-c2ccccc2)oc2cc(O)c(O)c(O)c12,inactive

# Assay: Inflammasome Signaling qHTS Counterscreen: IL-1-beta AlphaLISA counterscreen against the NCATS CANVASS Library (AID 1347381);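 note: cell-free check with purified IL-1β in medium and no THP-1 cells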
# Settings: Purified IL-1beta AlphaLISA signal interference counterscreen; series mostly up to 57.5 µM
# Method in brief: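 Purified IL-1-beta (4 pg/well) + compound, 11-pt conc. series; acceptor beads 6 ug/mL + biotin-Ab 0.6 nM final, 1 h RT; SA-donor 24 ug/ml final, 30 min dark RT; read ex 680/em 615.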
row,SMILES,outcome
1,COC(=O)[C@@H]1[C@H]2C[C@H]3c4[nH]c5ccccc5c4CCN3C[C@@H]2CC[C@@H]1O,inactive
2,O=C(O)C(O)Cc1ccc(O)c(O)c1 (configuration not stated),inactive
3,O=c1cc(-c2ccccc2)oc2cc(O)c(O)c(O)c12,inactive

# Assay: Cytotoxicity qHTS for assessment of Hepg2 cells membrane integrity screened against the NCATS CANVASS Library (AID 1347387)
# Settings: HepG2 LDH release (CytoTox-ONE) fluorescence, 5 h; series mostly up to 46.1 µM
# Text: (§1) Natural products and their derivatives continue to be wellsprings of nascent therapeutic potential. However, many laboratories have limited resources for biological evaluation, leaving their previously isolated or synthesized compounds largely or completely untested. To address this issue, the Canvass library of natural products was assembled (https://tripod.nih.gov/canvass), in collaboration with academic and industry researchers, for quantitative high-throughput screening (qHTS) across a diverse set of cell-based and biochemical assays. The pure (>85% purity by liquid chromatography/mass spectrometry [LC/MS]) Canvass library of 346 natural products were submitted by 45 academic laboratories and companies around the world. We collected pure natural products to circumvent deconvolution and structure elucidation due to time and resource limitations. The library was formatted into 1536-well plates and evaluated in 50 qHTS (in an 11-pnt concentration series) bioassays with broad scope of disease-relevant mechanisms. The resulting data set from 50 different assays was then systematically analyzed to identify overall trends and specific natural products with interesting biological activities. Reported herein are the results of each individual qHTS and their corresponding assay protocol. The membrane integrity assay is a fluorometric method for estimating the number of nonviable cells. The assay measures the release of lactate dehydrogenase (LDH) from cells with a damaged cellular membrane. The amount of fluorescence is proportional to the number of lysed cells. National Center for Advancing Translational Sciences (NCATS), Rockville, MD National Institute of Health (NIH), Bethesda, Maryland
# Membrane Integrity-screen protocol: 1. In black solid-bottom 1536 well plates, 5 uL of HepG2 cell suspension was dispensed using the Multidrop Combi (Thermo Fisher Scientific) at a final concentration of 2000 cells / well (columns 2-48). 2. […] The fluorescence signal was measured using the EnVision plate reader (PerkinElmer) using a 560 nm excitation and 590 nm emission filters.
row,SMILES,outcome
1,COC(=O)[C@@H]1[C@H]2C[C@H]3c4[nH]c5ccccc5c4CCN3C[C@@H]2CC[C@@H]1O,inactive
2,O=C(O)C(O)Cc1ccc(O)c(O)c1 (configuration not stated),inactive
3,O=c1cc(-c2ccccc2)oc2cc(O)c(O)c(O)c12,inactive

# Assay: qHTS for Activators of p53 Stress Response Pathway screened against the NCATS CANVASS Library (AID 1347388)
# Settings: p53RE-bla HCT-116, beta-lactamase reporter, 16 h; series mostly up to 46.1 µM
# Method in brief: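 p53RE-bla HCT-116 cells (4000/well) were pre-incubated for 5 h, then treated with compound (11 points) for 16 h at 37C. After 2 h with CCF4, the 460/530 nm ratio gave reporter activation; CellTiter-Glo measured viability.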
row,SMILES,outcome
1,COC(=O)[C@@H]1[C@H]2C[C@H]3c4[nH]c5ccccc5c4CCN3C[C@@H]2CC[C@@H]1O,inactive
2,O=C(O)C(O)Cc1ccc(O)c(O)c1 (configuration not stated),inactive
3,O=c1cc(-c2ccccc2)oc2cc(O)c(O)c(O)c12,inactive

# Assay: qHTS assay for small molecule disruptors of mitochondrial membrane potential screened against the NCATS CANVASS Library (AID 1347389); note: nearly all actives have a fitted effect of over 60% in size
# Settings: HepG2 mitochondrial membrane potential, m-MPI red/green ratio, 1.5 h; series mostly up to 46.1 µM
# Text: as §1, with “In healthy cells,” for “The membrane integrity assay is a fluorometric method for estimating”, “mitochondria are polarized and mitochondrial-membrane potential indicator (m-MPI) accumulates in” for “number of nonviable cells. The assay measures”, “mitochondria as red fluorescent aggregates (emission at 590 nm). […] In response to mitochondrial depolarization, the red-to-green” for “release of lactate dehydrogenase (LDH) from cells with a damaged cellular membrane. The amount of”, “ratio decreases. […]” for “is proportional to the number of lysed cells. National Center for Advancing Translational Sciences (NCATS), Rockville, MD National Institute of Health (NIH), Bethesda, Maryland”
# Mitochondrial membrane potential protocol: 2,000 HepG2 cells in 5 uL/well were dispensed into black, clear-bottom 1536-well plates using a Multidrop Combi (Thermo Scientific) dispenser. […] Fluorescence intensity (490nm excitation and 535nm emission for monomers; and 540nm excitation and 590nm emissions for aggregates) was measured using an Envision plate reader.
row,SMILES,outcome
1,COC(=O)[C@@H]1[C@H]2C[C@H]3c4[nH]c5ccccc5c4CCN3C[C@@H]2CC[C@@H]1O,inactive
2,O=C(O)C(O)Cc1ccc(O)c(O)c1 (configuration not stated),inactive
3,O=c1cc(-c2ccccc2)oc2cc(O)c(O)c(O)c12,inactive

# Assay: Secretion counterscreen for inhibitors of the SERCaMP assay screened against the NCATS CANVASS Library (AID 1347390);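 note: light from luciferase secreted into medium read as a measure of general secretion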
# Settings: SH-SY5Y constitutive GLuc secretion, luminescence, 20 h; series mostly up to 76.6 µM
# Method in brief: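 SH-SY5Y cells expressing constitutively secreted GLuc, 1000 cells/well, attached 4 h at 37C, then exposed to compounds (0.001 - 77 uM, 11-pnt series) for 20 h. Coelenterazine added; luminescence read to flag secretory-pathway interferers.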
row,SMILES,outcome
1,COC(=O)[C@@H]1[C@H]2C[C@H]3c4[nH]c5ccccc5c4CCN3C[C@@H]2CC[C@@H]1O,inactive
2,O=C(O)C(O)Cc1ccc(O)c(O)c1 (configuration not stated),inactive
3,O=c1cc(-c2ccccc2)oc2cc(O)c(O)c(O)c12,inactive

# Assay: qHTS for activators of Nrf2/ARE signaling pathway screened against the NCATS CANVASS Library (AID 1347391); note: nearly all actives have a fitted effect of over 60% in size
# Settings: ARE-bla HepG2, beta-lactamase reporter, 16 h; series mostly up to 46.1 µM
# Method in brief: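 Beta-lactamase reporter signal, read as 460 and 530 nm emission under 405 nm excitation after 2 h CCF4 loading, reflected ARE activation in HepG2 cells treated 16 h with an 11-point series.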
row,SMILES,outcome
1,COC(=O)[C@@H]1[C@H]2C[C@H]3c4[nH]c5ccccc5c4CCN3C[C@@H]2CC[C@@H]1O,inactive
2,O=C(O)C(O)Cc1ccc(O)c(O)c1 (configuration not stated),inactive
3,O=c1cc(-c2ccccc2)oc2cc(O)c(O)c(O)c12,inactive
